In the supplement of paper PMC11732987, “Enantioselective OTUD7B fragment discovery through chemoproteomics screening and high-throughput optimisation” (Communications Chemistry, 2025):

How the values were obtained:
Experiment in all cases: log2 ratio of Biotin-Ahx-Ub-VS probe labelling (fragment/DMSO); higher = less target engagement (more negative = stronger competition), active = hit call of the paper (q ≤ 0.05, log2 ratio ≤ -1)
Details in all cases: compound concentration: 200 uM; treatment time: 3 h
[1] = target: T1, USP19 (UniProt O94966)
T1 sequence (whole entry): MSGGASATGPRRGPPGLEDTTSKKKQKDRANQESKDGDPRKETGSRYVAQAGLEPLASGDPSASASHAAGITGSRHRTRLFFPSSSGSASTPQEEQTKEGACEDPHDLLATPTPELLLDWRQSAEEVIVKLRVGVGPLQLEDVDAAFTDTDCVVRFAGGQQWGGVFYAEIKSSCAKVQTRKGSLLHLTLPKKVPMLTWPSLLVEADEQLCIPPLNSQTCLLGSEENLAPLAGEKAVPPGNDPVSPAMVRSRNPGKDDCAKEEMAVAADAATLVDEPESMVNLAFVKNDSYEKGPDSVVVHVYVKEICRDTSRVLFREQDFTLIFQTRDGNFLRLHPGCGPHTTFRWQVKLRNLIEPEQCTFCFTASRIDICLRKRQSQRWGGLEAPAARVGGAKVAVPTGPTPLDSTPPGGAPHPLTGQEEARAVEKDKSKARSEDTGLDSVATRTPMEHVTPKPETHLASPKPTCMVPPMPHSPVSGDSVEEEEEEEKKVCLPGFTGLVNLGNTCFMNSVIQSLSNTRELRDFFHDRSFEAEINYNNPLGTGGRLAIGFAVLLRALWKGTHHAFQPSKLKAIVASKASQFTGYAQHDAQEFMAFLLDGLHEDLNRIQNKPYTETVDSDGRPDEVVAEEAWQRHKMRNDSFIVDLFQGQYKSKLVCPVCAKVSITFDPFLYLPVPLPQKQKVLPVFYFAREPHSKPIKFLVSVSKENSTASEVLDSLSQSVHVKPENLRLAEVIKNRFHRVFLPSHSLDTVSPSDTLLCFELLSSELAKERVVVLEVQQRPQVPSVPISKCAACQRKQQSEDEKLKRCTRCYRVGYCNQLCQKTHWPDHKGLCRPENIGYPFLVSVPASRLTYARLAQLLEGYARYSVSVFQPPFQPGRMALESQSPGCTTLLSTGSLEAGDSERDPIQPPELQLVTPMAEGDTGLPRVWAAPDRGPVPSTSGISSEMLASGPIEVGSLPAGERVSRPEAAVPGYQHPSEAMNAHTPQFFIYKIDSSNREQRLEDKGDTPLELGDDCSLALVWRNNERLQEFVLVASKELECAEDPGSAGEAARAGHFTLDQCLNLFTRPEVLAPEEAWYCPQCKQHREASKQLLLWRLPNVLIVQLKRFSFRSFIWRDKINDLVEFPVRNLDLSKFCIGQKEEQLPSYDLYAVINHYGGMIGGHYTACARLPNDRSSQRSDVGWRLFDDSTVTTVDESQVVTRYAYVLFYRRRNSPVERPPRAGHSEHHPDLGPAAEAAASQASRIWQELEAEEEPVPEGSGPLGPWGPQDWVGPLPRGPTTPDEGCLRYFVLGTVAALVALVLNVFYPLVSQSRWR
Outline: (§1)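 Each value is an average log2 ratio of fragment to vehicle, tested by unpaired t-test. The underlying Spectronaut label-free quantities were global-median-normalised, and only proteins with ≥2 unique peptides were included. Triplicate HEK293T lysate samples (495 µg) were exposed to fragment at 200 µM or vehicle for 3 h, then to Biotin-Ahx-Ub-VS at 0.5 µM final for 1 h, before NeutrAvidin enrichment of labelled DUBs, LysC and trypsin digestion, and diaPASEF LC-MS/MS.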

[2] = target: T2, USP22 (UniProt Q9UPT9)
T2 sequence (whole entry): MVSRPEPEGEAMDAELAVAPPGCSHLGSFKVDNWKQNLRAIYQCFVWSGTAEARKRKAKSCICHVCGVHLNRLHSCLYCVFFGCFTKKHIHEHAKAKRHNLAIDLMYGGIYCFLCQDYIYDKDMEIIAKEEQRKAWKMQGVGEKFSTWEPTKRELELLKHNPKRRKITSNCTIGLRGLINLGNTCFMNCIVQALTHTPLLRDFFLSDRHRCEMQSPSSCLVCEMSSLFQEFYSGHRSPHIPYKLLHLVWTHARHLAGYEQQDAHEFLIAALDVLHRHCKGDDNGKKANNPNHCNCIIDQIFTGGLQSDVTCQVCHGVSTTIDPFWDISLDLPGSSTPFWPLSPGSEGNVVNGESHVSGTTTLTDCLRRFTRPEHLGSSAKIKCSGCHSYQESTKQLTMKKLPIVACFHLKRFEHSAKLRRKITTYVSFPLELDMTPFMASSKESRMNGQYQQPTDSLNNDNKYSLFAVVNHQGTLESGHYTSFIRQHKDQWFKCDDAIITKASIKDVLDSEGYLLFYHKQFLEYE
Outline: as §1

[3] = target: USP24 (UniProt Q9UPU5)
Outline: as §1

[4] = target: T3, USP25 (UniProt Q9UHP3)
T3 sequence (whole entry): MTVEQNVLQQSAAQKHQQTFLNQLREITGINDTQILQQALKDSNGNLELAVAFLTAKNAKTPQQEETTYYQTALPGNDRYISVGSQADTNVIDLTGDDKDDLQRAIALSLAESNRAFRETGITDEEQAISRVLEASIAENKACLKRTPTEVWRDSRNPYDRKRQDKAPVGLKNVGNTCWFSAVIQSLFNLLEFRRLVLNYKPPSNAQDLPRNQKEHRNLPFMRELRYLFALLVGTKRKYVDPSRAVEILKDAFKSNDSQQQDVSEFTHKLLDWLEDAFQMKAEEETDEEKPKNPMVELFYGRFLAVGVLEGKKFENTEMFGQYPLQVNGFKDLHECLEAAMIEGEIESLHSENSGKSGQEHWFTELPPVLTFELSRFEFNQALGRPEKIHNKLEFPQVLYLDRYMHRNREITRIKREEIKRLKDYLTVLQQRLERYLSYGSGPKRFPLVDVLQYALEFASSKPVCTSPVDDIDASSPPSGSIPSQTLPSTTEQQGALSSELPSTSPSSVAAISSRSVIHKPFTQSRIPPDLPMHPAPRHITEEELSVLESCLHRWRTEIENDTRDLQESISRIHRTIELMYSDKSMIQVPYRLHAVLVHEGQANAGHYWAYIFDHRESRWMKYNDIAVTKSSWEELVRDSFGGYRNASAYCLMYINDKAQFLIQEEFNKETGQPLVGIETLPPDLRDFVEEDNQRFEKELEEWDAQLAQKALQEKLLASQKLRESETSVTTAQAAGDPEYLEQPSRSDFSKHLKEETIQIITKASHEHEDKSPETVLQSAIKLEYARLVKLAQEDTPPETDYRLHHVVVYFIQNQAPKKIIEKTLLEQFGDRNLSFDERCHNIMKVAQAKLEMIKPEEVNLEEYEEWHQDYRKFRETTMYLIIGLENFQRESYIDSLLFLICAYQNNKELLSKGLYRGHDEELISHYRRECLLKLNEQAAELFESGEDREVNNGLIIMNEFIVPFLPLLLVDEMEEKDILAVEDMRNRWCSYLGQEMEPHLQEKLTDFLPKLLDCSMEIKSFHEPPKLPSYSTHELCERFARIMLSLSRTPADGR
Outline: as §1

[5] = target: T4, USP28 (UniProt Q96RU2)
T4 sequence (whole entry): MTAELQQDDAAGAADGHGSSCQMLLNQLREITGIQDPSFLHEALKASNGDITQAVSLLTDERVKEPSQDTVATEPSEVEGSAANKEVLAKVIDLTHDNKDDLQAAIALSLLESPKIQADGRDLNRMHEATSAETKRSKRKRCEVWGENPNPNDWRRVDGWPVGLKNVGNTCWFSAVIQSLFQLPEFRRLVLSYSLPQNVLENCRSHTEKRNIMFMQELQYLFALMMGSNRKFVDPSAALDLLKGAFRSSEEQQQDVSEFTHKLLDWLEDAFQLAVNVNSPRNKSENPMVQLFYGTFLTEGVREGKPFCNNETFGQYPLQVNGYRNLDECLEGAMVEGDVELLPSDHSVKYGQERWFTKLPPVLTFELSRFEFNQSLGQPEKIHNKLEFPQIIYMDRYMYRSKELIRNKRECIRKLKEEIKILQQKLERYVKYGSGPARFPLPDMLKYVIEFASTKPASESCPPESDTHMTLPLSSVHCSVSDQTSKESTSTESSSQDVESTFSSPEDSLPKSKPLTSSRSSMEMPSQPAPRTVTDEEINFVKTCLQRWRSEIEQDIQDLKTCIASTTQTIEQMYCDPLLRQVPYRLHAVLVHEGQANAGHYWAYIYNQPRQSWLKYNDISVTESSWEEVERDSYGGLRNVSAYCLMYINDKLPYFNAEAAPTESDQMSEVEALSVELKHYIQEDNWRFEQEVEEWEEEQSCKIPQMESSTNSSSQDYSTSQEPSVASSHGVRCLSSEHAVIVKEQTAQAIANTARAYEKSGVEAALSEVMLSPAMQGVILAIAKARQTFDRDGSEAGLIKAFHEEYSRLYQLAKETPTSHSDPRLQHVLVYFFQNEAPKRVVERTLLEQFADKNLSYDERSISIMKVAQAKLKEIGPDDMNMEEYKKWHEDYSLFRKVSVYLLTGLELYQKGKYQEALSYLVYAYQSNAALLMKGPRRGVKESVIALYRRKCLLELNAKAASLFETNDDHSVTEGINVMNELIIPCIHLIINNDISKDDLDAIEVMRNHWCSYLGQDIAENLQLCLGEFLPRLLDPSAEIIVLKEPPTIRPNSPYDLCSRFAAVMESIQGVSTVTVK
Outline: as §1

Measured: log2 ratio of Biotin-Ahx-Ub-VS probe labelling

USP24, sequence (Q9UPU5 whole entry): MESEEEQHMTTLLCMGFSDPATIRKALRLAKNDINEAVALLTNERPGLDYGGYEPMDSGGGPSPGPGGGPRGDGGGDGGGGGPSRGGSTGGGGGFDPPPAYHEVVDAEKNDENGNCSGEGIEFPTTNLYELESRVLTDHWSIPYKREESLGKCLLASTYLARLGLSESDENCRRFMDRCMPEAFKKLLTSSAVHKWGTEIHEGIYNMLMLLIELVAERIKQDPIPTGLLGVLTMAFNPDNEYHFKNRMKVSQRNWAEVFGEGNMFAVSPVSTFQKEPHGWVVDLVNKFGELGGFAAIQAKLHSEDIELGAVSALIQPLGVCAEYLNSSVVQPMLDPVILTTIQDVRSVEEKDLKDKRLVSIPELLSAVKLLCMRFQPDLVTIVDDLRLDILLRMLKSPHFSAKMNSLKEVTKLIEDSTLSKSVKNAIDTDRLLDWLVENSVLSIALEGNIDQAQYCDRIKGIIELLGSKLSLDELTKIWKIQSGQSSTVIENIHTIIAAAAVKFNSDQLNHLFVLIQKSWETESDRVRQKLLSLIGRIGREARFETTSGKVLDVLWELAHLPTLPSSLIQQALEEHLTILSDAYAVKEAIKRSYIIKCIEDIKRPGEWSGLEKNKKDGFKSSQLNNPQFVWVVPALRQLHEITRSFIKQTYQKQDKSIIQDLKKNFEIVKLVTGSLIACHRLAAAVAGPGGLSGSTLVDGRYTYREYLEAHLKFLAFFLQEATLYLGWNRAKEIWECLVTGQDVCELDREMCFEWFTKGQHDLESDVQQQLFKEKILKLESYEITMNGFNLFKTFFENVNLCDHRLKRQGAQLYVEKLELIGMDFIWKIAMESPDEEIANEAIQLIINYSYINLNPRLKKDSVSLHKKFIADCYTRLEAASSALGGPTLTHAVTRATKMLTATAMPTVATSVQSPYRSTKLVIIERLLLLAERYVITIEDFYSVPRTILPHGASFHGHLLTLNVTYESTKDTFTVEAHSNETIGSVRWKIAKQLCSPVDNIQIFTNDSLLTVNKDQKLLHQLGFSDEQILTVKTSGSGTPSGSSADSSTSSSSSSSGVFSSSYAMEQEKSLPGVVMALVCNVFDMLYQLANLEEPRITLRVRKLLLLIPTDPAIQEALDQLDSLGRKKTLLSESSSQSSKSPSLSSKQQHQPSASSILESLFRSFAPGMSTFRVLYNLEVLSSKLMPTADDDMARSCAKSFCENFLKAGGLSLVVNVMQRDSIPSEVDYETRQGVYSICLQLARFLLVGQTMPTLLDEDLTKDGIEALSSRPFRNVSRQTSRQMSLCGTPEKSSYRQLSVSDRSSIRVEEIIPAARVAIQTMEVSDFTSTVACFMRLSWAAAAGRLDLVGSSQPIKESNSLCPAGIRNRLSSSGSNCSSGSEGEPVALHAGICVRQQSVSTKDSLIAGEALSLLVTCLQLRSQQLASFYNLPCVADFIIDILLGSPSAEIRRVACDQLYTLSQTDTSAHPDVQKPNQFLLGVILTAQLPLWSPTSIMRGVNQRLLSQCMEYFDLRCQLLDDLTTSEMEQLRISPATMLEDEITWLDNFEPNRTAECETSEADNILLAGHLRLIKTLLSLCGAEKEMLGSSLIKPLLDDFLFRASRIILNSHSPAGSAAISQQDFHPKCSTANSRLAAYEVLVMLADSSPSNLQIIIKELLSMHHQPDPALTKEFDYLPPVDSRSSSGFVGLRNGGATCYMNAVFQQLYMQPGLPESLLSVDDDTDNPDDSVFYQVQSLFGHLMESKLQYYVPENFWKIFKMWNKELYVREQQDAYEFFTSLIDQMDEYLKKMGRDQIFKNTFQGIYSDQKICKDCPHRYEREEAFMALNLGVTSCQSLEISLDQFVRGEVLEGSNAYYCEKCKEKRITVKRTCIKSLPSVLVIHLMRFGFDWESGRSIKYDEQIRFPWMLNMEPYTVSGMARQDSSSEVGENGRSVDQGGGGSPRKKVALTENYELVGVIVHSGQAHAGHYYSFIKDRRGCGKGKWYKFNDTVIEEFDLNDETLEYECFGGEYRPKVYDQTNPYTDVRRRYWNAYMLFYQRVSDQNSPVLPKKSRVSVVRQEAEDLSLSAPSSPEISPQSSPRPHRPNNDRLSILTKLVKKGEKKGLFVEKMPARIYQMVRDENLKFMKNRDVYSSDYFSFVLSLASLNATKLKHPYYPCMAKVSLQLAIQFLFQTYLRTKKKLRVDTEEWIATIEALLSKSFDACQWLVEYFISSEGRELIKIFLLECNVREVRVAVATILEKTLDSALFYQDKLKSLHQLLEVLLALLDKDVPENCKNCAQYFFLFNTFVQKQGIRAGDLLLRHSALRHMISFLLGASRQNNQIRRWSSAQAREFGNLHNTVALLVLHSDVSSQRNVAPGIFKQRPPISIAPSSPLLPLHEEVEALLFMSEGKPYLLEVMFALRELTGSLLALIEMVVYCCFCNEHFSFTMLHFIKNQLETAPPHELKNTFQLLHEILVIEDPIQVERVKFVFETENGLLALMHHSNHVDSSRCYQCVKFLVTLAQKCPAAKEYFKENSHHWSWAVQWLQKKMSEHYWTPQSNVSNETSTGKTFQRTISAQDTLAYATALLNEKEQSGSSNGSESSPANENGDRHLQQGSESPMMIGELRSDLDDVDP

O=C(CCl)NCCc1ccc2c(c1)OCCO2
inactive: [1] -0.254 | [2] 0.0144 | [3] -0.665 | [4] -0.794 | [5] -0.745
